Measurements published in PubChem BioAssay.
The source made the active and inactive calls.

Experiments:
[1] = small molecules captured by biotinylated probe aFSTL3 – biochemical, small-molecule microarray, fluorescence 635/667, stem cell growth factor project, primary screen (AID 1064); conditions: higher = more signal;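 further: measures binding of the biotinylated anti-FSTL3 antibody to printed compounds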
[2] = binders from COS7 lysate, DM2A8 probe, primary screen, torsin A project, cell lysate, small-molecule microarray, fluorescence 635/667 (AID 1065); conditions: higher = more signal, COS7 lysate expressing mutant human TOR1A
[3] = small molecules captured by biotinylated probe aFGF2 – biochemical, small-molecule microarray, fluorescence 635/667, stem cell growth factor project, primary screen (AID 1067); conditions: higher = more signal;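 further: measures binding of biotinylated aFGF2 protein to printed compounds on slides; z-score merges feature fluorescence and signal-to-noise across triplicate slides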
[4] = small molecules captured by biotinylated probe aFGF10 – biochemical, small-molecule microarray, fluorescence 635/667, stem cell growth factor project, primary screen (AID 1071); conditions: higher = more signal;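 further: score merges 667 nm spot intensity and signal to noise from triplicate slides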
[5] = target: Neurogenic locus notch homolog protein 2 (Homo sapiens) (UniProt Q04721); assay: small molecules binding Notch2 protein – biochemical, small-molecule microarray, 635 nm fluorescence, stem cell growth factors, primary screen (AID 1073); conditions: higher = more signal
[6] = target: Pro-neuregulin-1, membrane-bound isoform (Homo sapiens) (UniProt Q02297); assay: small molecules binding neuregulin-1 protein – biochemical, small-molecule microarray, fluorescence 635/667, psychiatric disease protein project, primary screen (AID 1075); conditions: NRG1 binding, 635 nm fluorescence, higher = more signal;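 further: score combines 667 nm spot fluorescence with signal to noise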
[7] = system: Neuregulin-1 EGF-like domain; assay: small molecules binding NRG1 EGF domain – biochemical, small-molecule microarray, 635 nm fluorescence, primary screen (AID 1081); conditions: higher = more signal;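 further: binding of the protein to compounds printed on small-molecule microarray slides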
[8] = FRG1 expression reporter modulators in myotubes – cell-based, C2C12 myotubes, firefly/Renilla luciferase, luminescence, FRG1 inhibition for FSHD, primary screen (AID 1084); conditions: FRG1 promoter luciferase, higher = more signal, called active from +8 up or from −8 down
[9] = small molecules captured by biotinylated probe aFST – biochemical, small-molecule microarray, fluorescence 635/667, stem cell growth factor project, primary screen (AID 1086); conditions: higher = more signal;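 further: score merges 667 nm fluorescence with signal-to-noise of each printed compound spot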
[10] = binders of probe aHhip on microarray, primary screen, stem cell growth factor project, biochemical, small-molecule microarray, fluorescence 635/667 (AID 1087); conditions: higher = more signal;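 further: score merges spot fluorescence at 667nm with spot signal to noise ratio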
[11] = system: PRMT1 (protein arginine N-methyltransferase 1); assay: small molecules binding arginine methyltransferase PRMT1 – biochemical, small-molecule microarray, 635 nm fluorescence, primary screen (AID 1088); conditions: higher = more signal;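 further: binding of Prmt1 protein to compounds spotted on small-molecule microarray slides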
[12] = growth effects on S. cerevisiae YJM789 – YJM789 clinical isolate, OD600, 24 h, basal, primary screen (AID 1089); conditions: higher = more signal, called active from +8 up or from −8 down;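 further: growth of clinical yeast isolate S. cerevisiae YJM 789 seeded 1000 cells per well; test concentration not given here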
[13] = S. pombe growth modifiers, basal conditions – strain 972, OD600, 24 h, no modulator, primary screen (AID 1090);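 further: basal condition with compound alone and no growth modifier present; test concentration not given here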; conditions: S. pombe 972 growth, higher = more signal, called active from +8 up or from −8 down
[14] = budding yeast growth modifiers under rapamycin – strain BY4716, OD600, 96 h, primary screen (AID 1091); further: test concentration not given here; conditions: S. cerevisiae BY4716 + rapamycin, higher = more signal, called active from +8 up or from −8 down
[15] = target: Torsin-1A-interacting protein 2 (Homo sapiens) (UniProt Q8NFQ8); assay: small molecules binding lysate-expressed LULL1 – cell lysate, human LULL1 lysate, 635/667 nm fluorescence, primary screen (AID 1092); conditions: small-molecule microarray, hLULL1 lysate binding, 635 nm fluorescence; higher = more signal;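 further: probe is lysate of COS7 cells overexpressing human LULL1; score merges per-feature 667 nm fluorescence with signal-to-noise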
[16] = optical density change of DRC41 E. coli – strain DRC41, OD650, 24 h, E. coli filamentation project, primary screen (AID 1093);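 further: MC1000 strain lacking acrAB efflux and sulA so SOS filamentation is blocked; test concentration not given here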; conditions: E. coli DRC41 growth, higher = more signal, called active from +8 up or from −8 down
[17] = probe aLefty2 binding to arrayed compounds – biochemical, biotinylated probe, 635/667 nm fluorescence, primary screen (AID 1094); conditions: small-molecule microarray, higher = more signal;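 further: score merges spot fluorescence near 667 nm with spot signal-to-noise ratio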
[18] = system: Noggin (protein binding on small-molecule microarray); assay: small molecules binding Noggin protein – biochemical, 635/667 nm fluorescence, primary screen (AID 1095); conditions: 635 nm fluorescence, higher = more signal;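 further: score merges 667 nm feature fluorescence with signal to noise over triplicate slides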
[19] = target: Neurogenic locus notch homolog protein 3 (Homo sapiens) (UniProt Q9UM47); assay: small molecules binding NOTCH3 protein – biochemical, 635/667 nm fluorescence, primary screen (AID 1096); conditions: small-molecule microarray, 635 nm fluorescence, higher = more signal
[20] = probe aEGFR binding to arrayed compounds – biochemical, biotinylated probe, 635/667 nm fluorescence, primary screen (AID 1097); conditions: small-molecule microarray, higher = more signal;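 further: probe is a biotinylated anti-EGFR antibody binding compounds printed on slides; score combines fluorescence near 667 nm and signal to noise of each spot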

Pro-neuregulin-1, membrane-bound isoform (Homo sapiens), sequence (Q02297 whole entry, looked up, the tested form may be a part, canonical isoform): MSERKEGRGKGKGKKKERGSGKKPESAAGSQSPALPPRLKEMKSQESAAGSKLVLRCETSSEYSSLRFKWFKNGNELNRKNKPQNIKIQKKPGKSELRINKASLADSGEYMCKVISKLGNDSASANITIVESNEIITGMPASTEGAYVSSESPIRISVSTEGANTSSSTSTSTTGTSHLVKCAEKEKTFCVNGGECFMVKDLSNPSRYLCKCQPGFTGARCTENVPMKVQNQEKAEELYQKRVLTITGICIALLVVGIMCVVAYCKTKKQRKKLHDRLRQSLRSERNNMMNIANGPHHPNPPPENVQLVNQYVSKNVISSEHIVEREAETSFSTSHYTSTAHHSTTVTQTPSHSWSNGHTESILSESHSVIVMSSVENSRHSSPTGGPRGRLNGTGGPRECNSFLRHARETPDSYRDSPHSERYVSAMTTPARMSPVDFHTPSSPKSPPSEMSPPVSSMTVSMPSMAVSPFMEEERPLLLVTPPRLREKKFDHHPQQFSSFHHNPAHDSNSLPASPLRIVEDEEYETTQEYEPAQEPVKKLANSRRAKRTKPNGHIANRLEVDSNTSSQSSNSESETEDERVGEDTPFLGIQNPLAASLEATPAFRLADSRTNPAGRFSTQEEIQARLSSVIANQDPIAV
Neurogenic locus notch homolog protein 3 (Homo sapiens), sequence (Q9UM47 whole entry, looked up): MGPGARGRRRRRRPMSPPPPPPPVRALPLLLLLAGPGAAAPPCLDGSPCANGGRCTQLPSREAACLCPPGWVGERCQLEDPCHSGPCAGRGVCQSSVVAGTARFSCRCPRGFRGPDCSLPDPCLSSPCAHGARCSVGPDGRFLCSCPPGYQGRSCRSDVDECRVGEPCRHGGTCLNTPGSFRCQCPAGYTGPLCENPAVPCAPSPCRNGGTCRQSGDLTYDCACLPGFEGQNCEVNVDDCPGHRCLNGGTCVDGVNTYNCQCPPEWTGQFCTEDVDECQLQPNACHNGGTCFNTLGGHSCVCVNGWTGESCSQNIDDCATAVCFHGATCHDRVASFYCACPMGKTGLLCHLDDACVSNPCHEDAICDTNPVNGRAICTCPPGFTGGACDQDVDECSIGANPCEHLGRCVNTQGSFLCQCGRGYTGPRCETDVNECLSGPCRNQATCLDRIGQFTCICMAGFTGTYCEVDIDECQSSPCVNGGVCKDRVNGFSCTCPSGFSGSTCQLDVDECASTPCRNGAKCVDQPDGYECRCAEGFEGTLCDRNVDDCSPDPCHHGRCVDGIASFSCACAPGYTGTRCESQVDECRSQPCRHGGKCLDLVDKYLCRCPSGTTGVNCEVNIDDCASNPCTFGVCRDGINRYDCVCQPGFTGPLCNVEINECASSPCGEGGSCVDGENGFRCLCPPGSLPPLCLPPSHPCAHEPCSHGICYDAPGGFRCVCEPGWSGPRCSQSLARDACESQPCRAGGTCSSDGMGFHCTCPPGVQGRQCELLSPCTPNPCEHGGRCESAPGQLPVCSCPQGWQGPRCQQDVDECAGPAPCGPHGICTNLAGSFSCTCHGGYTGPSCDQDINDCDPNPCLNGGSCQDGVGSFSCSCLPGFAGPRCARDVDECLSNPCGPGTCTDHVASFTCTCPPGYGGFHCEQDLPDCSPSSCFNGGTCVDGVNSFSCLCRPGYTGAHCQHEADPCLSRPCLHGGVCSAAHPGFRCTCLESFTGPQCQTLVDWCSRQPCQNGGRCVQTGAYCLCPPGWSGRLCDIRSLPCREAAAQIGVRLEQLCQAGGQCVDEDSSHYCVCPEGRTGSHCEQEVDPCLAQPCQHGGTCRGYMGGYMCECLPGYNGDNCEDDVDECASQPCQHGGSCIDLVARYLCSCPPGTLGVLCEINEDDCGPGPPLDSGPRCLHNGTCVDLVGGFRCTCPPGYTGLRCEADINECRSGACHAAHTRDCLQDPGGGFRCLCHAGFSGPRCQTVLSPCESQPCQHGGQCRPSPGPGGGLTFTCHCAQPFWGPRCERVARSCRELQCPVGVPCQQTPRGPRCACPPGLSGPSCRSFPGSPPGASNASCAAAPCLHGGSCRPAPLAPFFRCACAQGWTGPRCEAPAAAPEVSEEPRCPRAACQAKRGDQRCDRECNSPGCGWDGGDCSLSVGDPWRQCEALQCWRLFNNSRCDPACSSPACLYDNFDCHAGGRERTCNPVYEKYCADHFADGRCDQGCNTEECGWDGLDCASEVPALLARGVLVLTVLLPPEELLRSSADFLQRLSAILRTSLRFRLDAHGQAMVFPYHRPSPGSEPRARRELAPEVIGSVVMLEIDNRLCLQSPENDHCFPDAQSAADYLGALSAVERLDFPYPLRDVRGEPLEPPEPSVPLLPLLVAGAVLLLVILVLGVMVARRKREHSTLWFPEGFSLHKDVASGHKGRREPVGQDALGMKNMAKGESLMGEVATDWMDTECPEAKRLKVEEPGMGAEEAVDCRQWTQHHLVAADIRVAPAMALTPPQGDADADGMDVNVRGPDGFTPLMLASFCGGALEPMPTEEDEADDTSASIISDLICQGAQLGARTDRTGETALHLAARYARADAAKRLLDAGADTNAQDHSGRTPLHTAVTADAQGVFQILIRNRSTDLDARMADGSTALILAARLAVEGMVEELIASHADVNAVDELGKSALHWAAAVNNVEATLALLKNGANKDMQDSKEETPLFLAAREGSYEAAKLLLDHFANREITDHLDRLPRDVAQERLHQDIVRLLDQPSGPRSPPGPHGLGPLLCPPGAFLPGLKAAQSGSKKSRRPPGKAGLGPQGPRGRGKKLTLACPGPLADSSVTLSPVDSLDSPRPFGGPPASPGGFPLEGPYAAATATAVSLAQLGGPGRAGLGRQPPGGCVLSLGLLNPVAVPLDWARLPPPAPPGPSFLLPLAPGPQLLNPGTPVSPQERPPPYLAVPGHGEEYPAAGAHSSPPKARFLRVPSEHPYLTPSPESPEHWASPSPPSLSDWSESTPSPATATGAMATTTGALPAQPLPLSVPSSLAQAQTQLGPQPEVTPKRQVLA
Torsin-1A-interacting protein 2 (Homo sapiens), sequence (Q8NFQ8 whole entry, looked up): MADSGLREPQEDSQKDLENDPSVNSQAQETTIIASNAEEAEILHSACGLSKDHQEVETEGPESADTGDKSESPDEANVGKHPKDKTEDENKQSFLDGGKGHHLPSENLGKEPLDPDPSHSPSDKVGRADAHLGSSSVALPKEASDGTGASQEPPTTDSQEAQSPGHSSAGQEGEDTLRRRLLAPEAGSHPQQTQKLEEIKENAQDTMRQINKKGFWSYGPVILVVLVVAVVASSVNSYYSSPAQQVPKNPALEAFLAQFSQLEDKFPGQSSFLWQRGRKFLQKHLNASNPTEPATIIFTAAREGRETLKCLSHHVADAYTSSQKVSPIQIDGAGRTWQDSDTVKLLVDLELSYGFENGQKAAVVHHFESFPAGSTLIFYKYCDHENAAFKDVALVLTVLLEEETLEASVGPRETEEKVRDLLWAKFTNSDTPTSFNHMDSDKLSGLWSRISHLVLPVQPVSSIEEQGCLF

For COC(=O)c1c2oc(c1C(=O)OC)C(=O)N[C@H](Cc1ccccc1)Cn1cc(nn1)C1(CCCCC1)NC(=O)N[C@H](CO)CC2, the composite z-score [1] was -0.194, the composite z-score [2] was 0.112 and the composite z-score [3] was -0.0561. It also gave a composite z-score [4] of 0.399, a composite z-score [5] of -0.0222 and a composite z-score [6] of 0.657. For the same molecule, the composite z-score [7] was 0.647, the z-score [8] was -1.12 (inactive) and the composite z-score [9] was -0.259. For the same molecule, the composite z-score [10] was -0.0102, the composite z-score [11] was 0.286 and the z-score [12] was 1.92 (inactive). For the same molecule, the z-score [13] was -0.261 (inactive), the z-score [14] was -0.691 (inactive) and the composite z-score [15] was 1.46. The z-score [16] was 2.01 (inactive), the composite z-score [17] was -0.124 and the composite z-score [18] was 0.292. It also gave a composite z-score [19] of -0.147 and a composite z-score [20] of -0.158.

With O=C1OC[C@@H](c2ccccc2)n2cc(/C=C/c3ccccc3)cc21 the composite z-score [1] was 0.0087, the composite z-score [2] was -0.382 and the composite z-score [3] was -0.178. The composite z-score [4] was -0.162, the composite z-score [5] was -0.924 and the composite z-score [6] was 0.895. The composite z-score [7] was 0.132, the z-score [8] was -0.144 (inactive) and the composite z-score [9] was -0.503. For the same molecule, the composite z-score [10] was -0.306, the composite z-score [11] was -0.329 and the z-score [12] was -0.154 (inactive). For the same molecule, the z-score [13] was -2.68 (inactive), the z-score [14] was 0.614 (inactive) and the composite z-score [15] was -0.0278. The z-score [16] was 1.45 (inactive), the composite z-score [17] was -0.0042 and the composite z-score [18] was -0.364. The composite z-score [19] was -0.0623 and the composite z-score [20] was -0.108.

Molecule C=CCC(OC(C)=O)[C@@H]1[C@@H](N(Cc2ccc(-c3ccccc3)cc2)C(=O)Cc2ccc(OC)cc2)c2cc(OCCCO)ccc2N1C(=O)Cc1ccc(OC)cc1 (stereo not given in full) has a composite z-score [1] of 0.169, a composite z-score [2] of 0.414 and a composite z-score [3] of -0.0363. For the same molecule, the composite z-score [4] was 0.479, the composite z-score [5] was -0.076 and the composite z-score [6] was 0.851. The composite z-score [7] was 0.0142, the z-score [8] was -1.5 (inactive) and the composite z-score [9] was 0.195. For the same molecule, the composite z-score [10] was 0.411, the composite z-score [11] was 0.622 and the z-score [12] was -0.0563 (inactive). The z-score [13] was 0.68 (inactive), the z-score [14] was -0.753 (inactive) and the composite z-score [15] was 0.436. The z-score [16] was -0.553 (inactive), the composite z-score [17] was 0.0717 and the composite z-score [18] was -0.19. For the same molecule, the composite z-score [19] was -0.209 and the composite z-score [20] was 0.0101.

O=C1O[C@H](c2ccccc2)[C@H](c2ccccc2)N2[C@H]1[C@@H](C(=O)Nc1nc3ccccc3s1)[C@]1(C(=O)Nc3ccccc31)[C@H]2c1ccccc1OCCO showed a composite z-score [1] of -0.249, a composite z-score [2] of -0.0611 and a composite z-score [3] of 0.0084. The composite z-score [4] was 0.12, the composite z-score [5] was 1.15 and the composite z-score [6] was 1.42. For the same molecule, the composite z-score [7] was 1.02, the z-score [8] was 1.62 (inactive) and the composite z-score [9] was -0.0275. For the same molecule, the composite z-score [10] was -0.0994, the composite z-score [11] was 1.5 and the z-score [12] was 1.91 (inactive). The z-score [13] was 2.2 (inactive), the z-score [14] was 3.94 (inactive) and the composite z-score [15] was 3.09. The z-score [16] was 0.732 (inactive), the composite z-score [17] was 0.229 and the composite z-score [18] was 0.712. The composite z-score [19] was 0.595 and the composite z-score [20] was -0.0828.

Molecule CCCC[C@@H](O)C1=C(C)Cn2c(=O)n(-c3ccccc3)c(=O)n2[C@H]1CO has a composite z-score [1] of -0.571, a composite z-score [2] of -0.0827 and a composite z-score [3] of -0.092. It also gave a composite z-score [4] of 0.361, a composite z-score [5] of -0.362 and a composite z-score [6] of -0.773. For the same molecule, the composite z-score [7] was -0.151, the z-score [8] was -0.755 (inactive) and the composite z-score [9] was -0.378. For the same molecule, the composite z-score [10] was 0.0053, the composite z-score [11] was -0.23 and the z-score [12] was -1.43 (inactive). For the same molecule, the z-score [13] was -1.39 (inactive), the z-score [14] was -0.846 (inactive) and the composite z-score [15] was -0.249. For the same molecule, the z-score [16] was 2.53 (inactive), the composite z-score [17] was -0.218 and the composite z-score [18] was -0.0422. The composite z-score [19] was -0.839 and the composite z-score [20] was -0.0517.
